Measurements as given in the supplement of paper PMC6555819.

test system: PXR:RXRa (NR concentration 270 nM, RXRa partner concentration 90 nM); assay: PBM binding z-score (relative to random genomic background probes); higher = stronger binding; sequences stand for … in GC…GCGATTGACAGCGTAGAATGAAGG
Summary of the method: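 Binding z-scores were set against random background probes. The data came from custom Agilent 4×180K protein-binding microarrays carrying double-stranded probes with 34-nt variable regions, incubated 1 h with ligand-free nuclear receptor dimers. Partner-specific antibodies detected binding, and scanned fluorescence was regression-normalized.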

Sequence | PBM binding z-score
TCATATAGGTAAAGGTGAAAGTAGAACGATATGA | 1.08
CCGAGTAGGTTATGCGGCATTCAGGCAACGGTGA | -0.0535
TCAGCCAGGTGAAGGTAACTCAGGTACGCAGTCG | -0.0147
ACTAGCAGGCCAAGTTTGGGTTACTCAAACAAAG | -0.324
CCTCGGAGGAAAACAGGAGGTCAGAGCTGCCAGA | 1.5
ATATGTTGGTTAGCTGGGGTCATTCAGACTAGGC | 5.64
GCTTACGGGCCAAAGGTTATAGCATGAATAGAAT | 2.27
GCTAGCAGGCCATTTGGGTCACTTAATGACGGGC | 0.407
ATCGAAAGGTCGAAGGTGAGTAAACCCACCCGAA | 3.11
TTACCAATGTGAAGGTCGTTGATCCCTCTGTAGA | 1.37
TCATATAGGTTATACAGGTGAAAGTCGGCATCTA | 1.27
AATACAGGGTCACTAGGCCAGAGCAGGTACGAAT | 3.16
CCAGACAAGTGAAAGGTAACTCAGTCTGGTACGC | 0.0621
CCTACTGGGCCACGAAGGGTCATTGATTCAGTGA | 3.23
CAGCTTAGGTCAGGGCCAGTATAGGAGGAACGTT | 0.726
TCGCCTAGGTCATGCGGGCCAGTATAGTGTCGGC | 1.45
ATCGAAAGGTCGAGGTGAGTAAAGAGAAAGGGAA | 2
ATACCAAGGTGATCGTGAGGGCGTTGATACTAAC | 1.29
CCTAATGGGCCATCAGGTCATTGATATCAACGTT | 1.84
TAGCCTAGGTCATTCGGCCAGTATAGTACGCATC | 1.39

Sequence | PBM binding z-score
TAAATGAGGTTATAAGATCAGGGAACGTTGCAAA | 1
AGAATAAGGTTAAGATCAGGGAAACAGAATACAT | 1.18
TAGCGTAGGTCATTCAGGGGCCAGTATAGAAAGC | 3.08
TTTTGTAGATCAAGCAGGTTAAGAAAGCCTGAGT | 0.303
ATCTCTAGGTAACCAAGTTCAGTGATTGCCGAAC | 1.96
TCATATAGGTAGAAGGTGAAAGTCGGTGTGGTAA | 0.746
ACAGACAGGTGATGAAGGTAATTCAGGCTATCAT | -0.0311
AGAACGAGGGAAATGAGTTGATAGCACGGGTGGC | -0.411
ACTTACGGGTCAACGAGGTTATAACACGCGTATA | 5.81
ACAGACCGGTGATGAAGGTAACTCAGGCTATCAT | -0.348
AGAATGAGGTTATACGTAGATCATGGAAGAAAGT | 1.25
TGAATGAGGTTGTAAGATCAGGGAACGTTGCAAA | -0.125
ACTAGCAGGCCAAGTTTGGGACACTCAAACAAAG | -0.655
CGTCAAAGTTCAGGGTAACGTAACAGAAAGCAGC | 2.66
ACAATTAGTTGAGACGAGGGCAACCGATAGGTTG | 1.37
TCGAGTAGGTTAGTCGGGGCATTCAGCCAACATA | -0.0448
CAAACTCGGTCAAGGTCAAAGTCGGTTTGTGCCA | 4.98
CCTACTGGGACATCAGGTCATTGATATCAACGTT | 1.82
AGTCAAAGTTCAGGACGGGGTAACGTAAAGCACG | 3.66
ATCTCTAGGTAAAGATAGTTTAGTGAATGCAAAT | 0.277
